Results on 80 molecules are retold here after PubChem BioAssay AID624405 (Broad Institute, 2012).

Hit rate of the full screen: of about 1,900 compounds, about 250 (13%) were called active. Inconclusive results (about 4%) are left out.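 Rule for the calls: active = fitted curve reaches 40% rescue activity at or below the top valid dose, in every test run; inconclusive = test runs disagree, some active and some inactive; inactive = every run misses the threshold or moves the wrong way.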 Not all results are given here. Entries with a potency or affinity are not part of this list.

The assay can be described thus: suppressors of statin myotoxicity in myotubes, dose response, cell-based, C2C12 myotubes, ATP luminescence, cherry pick (AID 624405).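 Note: myotubes are challenged with simvastatin at 10 µM to lower ATP.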 The conditions noted are these: C2C12 myotubes + simvastatin, 48 h, scaled: DMSO wells 0, geranylgeraniol wells 100; series mostly up to 19.5 µM.
Take `C[C@H](CO)N1C[C@H](C)[C@@H](CN(C)Cc2ccc(-c3ccccc3)cc2)Oc2ccc(NC(=O)Cc3cn(C)c4ccccc34)cc2CC1=O`: the result was inactive.

As to `C[C@@H]1CN([C@H](C)CO)C(=O)c2cccc(NS(=O)(=O)c3cccs3)c2O[C@@H]1CN(C)Cc1ccc(Oc2ccccc2)cc1`, the outcome was inactive.

For the molecule `CC1Cc2ccccc2N1C(=O)C1CCN(S(=O)(=O)Cc2ccccc2)CC1` (stereo not given), the result was inactive.

Consider `Cc1cc(C(=O)CSc2nnnn2-c2ccccc2)c(C)n1CCc1ccccc1`, for which the outcome was inactive.

Regarding `CCOC(=O)c1ccc(-c2c(C(=O)OCC)oc3cc(O)c(CC)cc3c2=O)o1`, the outcome was inactive.

Consider `Cc1cccc(C(=O)N2CCC(n3nnc4cc(F)ccc43)CC2)c1`, for which the outcome was inactive.

Consider `Cc1cccc(C)c1NC(=O)c1nc(S(=O)(=O)Cc2ccccc2)ncc1Cl`, for which the result was inactive.

With `CCC(NS(=O)(=O)c1ccc(C)cc1)C(=O)Nc1ccc(NC(C)=O)cc1` (stereo not given), the result was inactive.

Consider `CS(=O)(=O)c1ncc(Cl)c(C(=O)Nc2ccc(OC(F)F)cc2)n1`, for which the result was inactive.

For the molecule `COc1ccccc1NC(=O)CN1C(=O)CCS(=O)(=O)c2ccccc21`, the outcome was inactive.

Consider `Cc1noc(C)c1NC(=O)Nc1ccc2c(c1)C(=O)N([C@H](C)CO)C[C@@H](C)[C@H](CN(C)C(=O)Nc1ccccc1)OCCCC[C@@H](C)O2`, for which the outcome was inactive.

Turning to `CN1C[C@@H]2[C@H](c3ccccc31)[C@H](CO)N2Cc1ccccc1`, the outcome was inactive.

Turning to `Nc1nc(CSc2nnnn2-c2ccccc2)nc(N2CCCc3ccccc32)n1`, the outcome was inactive.

In the case of `COC(=O)c1c(C)noc1-c1cc(C)on1`, the outcome was inactive.

For the molecule `C[C@@H]1CN([C@H](C)CO)C(=O)c2cc(NC(=O)Nc3ccc(F)cc3)ccc2O[C@@H](C)CCCCO[C@@H]1CN(C)S(=O)(=O)c1cccs1`, the outcome was inactive.

Consider `COc1cccc(-c2cnc3c(c2)C(=O)N([C@H](C)CO)C[C@H](C)[C@H](CN(C)Cc2cccc(C)c2)O3)c1`, for which the result was inactive.

Turning to `C[C@@H]1CN([C@H](C)CO)C(=O)c2cc(NS(C)(=O)=O)ccc2O[C@@H](C)CCCCO[C@H]1CN(C)S(=O)(=O)c1ccc(Cl)cc1`, the outcome was inactive.

Turning to `COc1ccc(NC(=O)Nc2ccc3c(c2)C(=O)N([C@@H](C)CO)C[C@@H](C)[C@@H](CN(C)CC2CCCCC2)OCCCC[C@H](C)O3)cc1`, the result was inactive.

In the case of `CCCCCn1c(N2CCC(C(N)=O)CC2)nc2c1c(=O)[nH]c(=O)n2C`, the result was inactive.

For the molecule `CCCCn1c(SCc2ccccn2)nc2c1c(=O)n(C)c(=O)n2C`, the outcome was inactive.

On to `Cc1cccc(Cn2c(N3CCCCC3C)nc3c2c(=O)[nH]c(=O)n3C)c1` (stereo not given), for which the result was inactive.

For `CCOCCn1c(N2CCN(c3ccc(OC)cc3)CC2)nc2c1c(=O)[nH]c(=O)n2C`, the result was inactive.

Take `O=C(Nc1ccc2nn(-c3ccccc3)nc2c1)c1cccnc1`: the result was inactive.

Consider `O=C(CSCc1ccc(Cl)cc1)N/N=C/c1ccccc1`, for which the outcome was inactive.

Turning to `C[C@@H]1CN([C@@H](C)CO)C(=O)Cc2cc(NC(=O)Nc3cccc4ccccc34)ccc2O[C@H]1CN(C)Cc1ccc(Oc2ccccc2)cc1`, the result was inactive.

Turning to `O=C(Nc1ccccc1Cl)NC1(C(=O)N2CCCCC2)CCCCC1`, the result was inactive.

Turning to `Cc1ccc(-c2cc(N)n(-c3ccc(C)cc3)n2)cc1`, the outcome was inactive.

Take `C=CCn1c(=O)/c(=C\c2ccsc2)s/c1=C(/C#N)C(=O)NCCN1CCOCC1`: the result was inactive.

As for `C[C@@H]1CCCCO[C@H](CN(C)C(=O)Nc2cccc3ccccc23)[C@H](C)CN([C@H](C)CO)C(=O)c2cc(NS(=O)(=O)c3ccc(Cl)cc3)ccc2O1`, the result was inactive.

Turning to `C[C@@H]1CN([C@H](C)CO)C(=O)c2cc(NS(=O)(=O)c3ccc(Cl)cc3)ccc2O[C@H]1CN(C)C(=O)Nc1cccc2ccccc12`, the outcome was inactive.

Regarding `C[C@H]1CN([C@@H](C)CO)C(=O)c2cc(NS(=O)(=O)c3ccc(Cl)cc3)ccc2O[C@H]1CN(C)Cc1ccc(Oc2ccccc2)cc1`, the outcome was inactive.

For the molecule `C[C@H]1CN([C@@H](C)CO)C(=O)c2cc(NC(=O)Nc3ccc(C(F)(F)F)cc3)ccc2O[C@@H]1CN(C)Cc1ccc(C(=O)Nc2ccccc2N)cc1`, the result was inactive.

As for `Cc1ccc(S(=O)(=O)Nc2ccc3c(c2)C(=O)N([C@@H](C)CO)C[C@H](C)[C@H](CN(C)Cc2ccc(C(=O)Nc4ccccc4N)cc2)O3)cc1`, the result was inactive.

As to `Cc1ccc(S(=O)(=O)Nc2ccc3c(c2)C(=O)N([C@@H](C)CO)C[C@H](C)[C@H](CN(C)Cc2ccc(C(F)(F)F)cc2)O3)cc1`, the outcome was inactive.

In the case of `C[C@@H]1CCCCO[C@@H](CN(C)Cc2ccc(C(F)(F)F)cc2)[C@H](C)CN([C@@H](C)CO)C(=O)c2cc(NC(=O)c3ccncc3)ccc2O1`, the result was inactive.

As to `C[C@H]1CCCCO[C@@H](CN(C)C(=O)Nc2ccc3c(c2)OCO3)[C@@H](C)CN([C@@H](C)CO)C(=O)c2cc(NS(=O)(=O)c3cccs3)ccc2O1`, the outcome was inactive.

With `COc1ccc(S(=O)(=O)Nc2ccc3c(c2)C(=O)N([C@@H](C)CO)C[C@H](C)[C@@H](CN(C)S(=O)(=O)c2cccs2)OCCCC[C@@H](C)O3)cc1`, the result was inactive.

As to `CCOc1ccc(C2SCC(=O)N2c2c(C)n(C)n(-c3ccccc3)c2=O)cc1` (stereo not given), the result was inactive.

Regarding `COc1ccccc1Oc1ccc2c(c1)C(=O)N(c1ccc(O)cc1)C2=O`, the result was inactive.

Regarding `C[C@@H]1CN([C@H](C)CO)C(=O)c2cc(C#CC3CCCCC3)cnc2O[C@@H]1CN(C)C(=O)C1CCCCC1`, the result was inactive.

For `COc1ccc(Br)cc1C1SCCN1S(C)(=O)=O` (stereo not given), the outcome was inactive.

As to `CCC12CC3CC(C1)CC(C(=O)NNC(N)=O)(C3)C2`, the result was inactive.

For `COCCNC(=O)C(c1ccc(C)o1)N(Cc1ccc(OC)cc1)C(=O)Cn1nnc2ccccc21` (stereo not given), the result was inactive.

Take `C=CCOc1ccc(/C(CC)=N/O)cc1OC`: the result was inactive.

Take `CS(=O)(=O)N(CC(=O)NCc1ccco1)c1ccc(OCc2ccccc2)cc1`: the outcome was inactive.

For the molecule `COc1cccc(NC(=O)N(C)C[C@H]2Oc3ncc(C#Cc4ccc(F)cc4)cc3C(=O)N([C@@H](C)CO)C[C@@H]2C)c1`, the result was inactive.

As to `CC(C)NC(=O)N1[C@@H](C#N)[C@H](c2ccc(-c3ccc(F)cc3)cc2)[C@@H]1CO`, the result was inactive.

On to `CC(C)NC(=O)N1[C@H](C#N)[C@@H](c2ccc(-c3ccc(F)cc3)cc2)[C@@H]1CO`, for which the outcome was inactive.

Take `N#C[C@H]1[C@H](c2ccc(-c3ccc(F)cc3)cc2)[C@@H](CO)N1C(=O)Cc1ccccc1`: the outcome was inactive.

On to `CC(C)NC(=O)N1[C@H](CO)[C@@H](c2ccc(-c3ccc(F)cc3)cc2)[C@@H]1C#N`, for which the outcome was inactive.

For the molecule `COc1ccc(-c2ccc([C@H]3[C@@H](C#N)N(C(=O)NC4CCCCC4)[C@@H]3CO)cc2)cc1`, the outcome was inactive.

With `COc1ccc(CC(=O)NC(CC(=O)O)c2cccc([N+](=O)[O-])c2)cc1` (stereo not given), the result was inactive.

Consider `N#Cc1ccc(Oc2ccc(/C=N/O)cn2)cc1`, for which the result was inactive.

In the case of `COc1ccc(N2CCN(C(=O)COc3ccc4c(C)cc(=O)oc4c3C)CC2)cc1`, the outcome was inactive.

As to `C[C@H]1CN([C@@H](C)CO)C(=O)c2cc(NS(=O)(=O)c3ccc(Cl)cc3)ccc2O[C@H]1CN(C)S(=O)(=O)c1cccs1`, the outcome was inactive.

In the case of `C[C@@H]1CN([C@@H](C)CO)C(=O)c2cc(NC(=O)Nc3ccc(F)cc3)ccc2O[C@@H](C)CCCCO[C@@H]1CN(C)S(=O)(=O)c1cccs1`, the outcome was inactive.

Turning to `COCCCn1cnc2c(c1=O)c1nc3ccccc3nc1n2-c1ccccc1`, the result was inactive.

In the case of `C[C@@H]1CN([C@@H](C)CO)C(=O)Cc2cc(NC(=O)Cn3cnnn3)ccc2O[C@H]1CN(C)Cc1ccc(Oc2ccccc2)cc1`, the outcome was inactive.

In the case of `COc1ccc(N2Nc3n[nH]c(N)c3N2)cc1`, the outcome was inactive.

Regarding `C[C@@H]1CCCCO[C@H](CN(C)Cc2ccc(C(F)(F)F)cc2)[C@H](C)CN([C@@H](C)CO)C(=O)c2cc(NC(=O)c3ccncc3)ccc2O1`, the outcome was inactive.

On to `O=C(NC1CCN(C(=O)NCc2ccccc2)CC1)c1ccco1`, for which the outcome was inactive.

As for `COc1ccc(-c2cnc3c(c2)C(=O)N([C@H](C)CO)C[C@H](C)[C@H](CN(C)S(=O)(=O)c2ccc(C)cc2)O3)cc1`, the result was inactive.

Take `Cc1noc(C)c1NC(=O)Nc1ccc2c(c1)CC(=O)N([C@H](C)CO)C[C@@H](C)[C@@H](CN(C)Cc1ccc(Cl)c(Cl)c1)O2`: the outcome was inactive.

For the molecule `O=CN1CCC(=O)N(Cc2ccccc2)c2ccccc21`, the outcome was inactive.

With `Cc1cccc(NC(=O)c2ccc(OC3CSC3)cc2)c1`, the result was inactive.

Turning to `COc1cc(NC(=O)c2ccccc2)c(OC)cc1Cl`, the outcome was inactive.

Turning to `COc1ccc(C2NC(C(=O)O)Cc3c2[nH]c2ccccc32)cc1OC` (stereo not given), the outcome was inactive.

Consider `O=C1C[C@@H]2c3c(cccc3CN1Cc1ccc(Br)cc1)C[C@@H](O)[C@H]2O`, for which the outcome was inactive.

For the molecule `O=C1C[C@@H]2c3c(cccc3CN1Cc1ccc(Cl)cc1)C[C@@H](O)[C@H]2O`, the outcome was inactive.

With `COc1ccc(CN2[C@H](CO)[C@H]3c4ccccc4N(C(=O)c4ccccc4)C[C@H]32)cc1`, the outcome was inactive.

`O=C(CSc1nc2ccccc2[nH]1)Nc1ccc2c(c1)OCCO2`: the outcome was inactive.

Take `CCOc1ccc(NC(=O)CN(Cc2ccccc2)S(C)(=O)=O)cc1`: the result was inactive.

Regarding `Cc1cccc(Nc2nc(CC(=O)O)cs2)c1`, the outcome was inactive.

As to `CCOC(=O)Cc1nnc(NC(=O)COc2ccc(OC)cc2)s1`, the outcome was inactive.

Consider `C[C@@H]1CN([C@H](C)CO)C(=O)c2cc(C3=CCCCC3)cnc2O[C@@H]1CN(C)C(=O)c1ccccn1`, for which the result was inactive.

For `C[C@H]1CN([C@@H](C)CO)C(=O)c2cc(NC(=O)Cc3cn(C)c4ccccc34)ccc2O[C@@H]1CN(C)S(=O)(=O)c1cccs1`, the outcome was inactive.

For the molecule `Cc1cc(C)nc(N2CCCC(C(=O)NCc3cccs3)C2)n1` (stereo not given), the result was inactive.

On to `S=C(NCc1ccc(Cl)cc1)Nc1ccccc1`, for which the result was inactive.

With `COc1ccc(S(=O)(=O)Nc2ccc3c(c2)CC(=O)N([C@H](C)CO)C[C@H](C)[C@@H](CN(C)Cc2ccc(C(F)(F)F)cc2)O3)cc1`, the result was inactive.

On to `Cn1c(-c2sc3cc(C(F)(F)F)cnc3c2-c2cccnc2)n[nH]c1=S`, for which the outcome was inactive.
